Source: PubChem BioAssay
Where “and” joins values, the source holds several entries; their conditions need not be identical. Equal values may be shown once. Records with an inconclusive call do not appear. Calls of active or inactive are those of the source.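 The calls were made as follows, unless noted: active = normalized viability below 100% at a tested concentration; inactive = the rest.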

What was measured:
[1] = growth inhibition of DIPG glioma cells, dose response, cell-based, SU-DIPG-XIII, MIPE4.0, CellTiter-Glo, qHTS (AID 1347061; cut-off not given, nearly all actives have AC50 up to about 37 µM;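 also: cells exposed to compound for 48 hours before readout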); conditions: SU-DIPG-XIII viability, CellTiter-Glo ATP luminescence
[2] = growth inhibition of DIPG glioma cells, dose response, cell-based, JHH-DIPG-1, MIPE4.0, CellTiter-Glo, qHTS (AID 1347062; cut-off not given, nearly all actives have AC50 up to about 27 µM;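 as to AC50: cells exposed to compound for two days before readout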); conditions: JHH-DIPG-1 viability, CellTiter-Glo ATP luminescence
[3] = viability loss in pontine glioma line – cell-based, SU-DIPG-XXV, MIPE5.0, CellTiter-Glo, qHTS, dose response (AID 1347065; cut-off not given, nearly all actives have AC50 up to about 26 µM;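 also: cells exposed to compound for 48 hours before ATP readout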); conditions: CellTiter-Glo ATP luminescence
[4] = SU-DIPG-VI glioma cell viability, MIPE4.0 library, CellTiter-Glo luminescence, qHTS (AID 1347066; cut-off not given, nearly all actives have AC50 up to about 30 µM;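 also: cells exposed to compound for 48 hours before readout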); conditions: CellTiter-Glo ATP luminescence
[5] = SU-DIPG-XXV glioma cell viability, MIPE5.0 library, qHTS (AID 1347068; cut-off not given, nearly all actives have IC50 up to about 30 µM;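 as to IC50: cells exposed to compound for 48 hours before viability readout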)
[6] = JHH-DIPG-1 glioma cell viability, MIPE5.0 library, CellTiter-Glo luminescence, qHTS (AID 1347067; cut-off not given, nearly all actives have AC50 up to about 26 µM;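 also: cells exposed to compound for 48 hours before readout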); conditions: JHH-DIPG-1 glioma viability, CellTiter-Glo ATP luminescence
[7] = sensitizers of A549 cells to miR-34 induction, primary screen, imaging, A549 dox-inducible miR-34, nuclei and caspase counts (AID 1347080;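 active = compounds whose cell count with miR-34 switched on is under 0.7 times the count with it off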); conditions: A549 miR-34 inducible, Hoechst nuclei count, 48 h
[8] = modifiers of HSF1 nuclear foci, imaging, Selleck Cancer Library (AID 1347162; in the data active = plate-normalised HSF1 focus index below about 0.46); conditions: human cells, at 10 µM; SSMD: measured here: HSF1 foci SSMD mean; cell count: measured here: cell number; plate-normalised HSF1 focus index: stronger effect = lower value
[9] = survival rescue of mitochondrial mutant cells in low glucose, primary screen, MELAS cybrids, Rieske KO mouse fibroblasts, CellTiter-Glo (AID 1508586;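 active = mean z-score across replicates of 1.96 or higher in either the MELAS or the Rieske mutant cell line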;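 also: z relative to plate mean and SD of compound and empty wells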)
[10] = ovarian cancer cell viability with rucaparib, profiling panel, oncology-focused library, rucaparib conditional (AID 1508598); conditions: patient-derived ovarian cancer cells, CellTiter-Glo viability, 144 h, stronger effect = lower value
[11] = growth inhibition of DIPG glioma cells, dose response, cell-based, SU-DIPG-IV, MIPE4.0, CellTiter-Glo, qHTS (AID 1347063; cut-off not given, nearly all actives have AC50 up to about 30 µM;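 also: compound exposure lasted 48 hours before the viability readout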); conditions: SU-DIPG-IV viability, CellTiter-Glo ATP luminescence
[12] = stronger effect = lower value, cell number ratio, induced over uninduced
[13] = measured here: relative caspase fold change +Dox/-Dox
[14] = measured here: total cells with miR-34 induction, stronger effect = lower value
[15] = measured here: total cells without miR-34 induction
[16] = MELAS cybrid survival, CellTiter-Glo 48 h, stronger effect = higher value
[17] = Rieske KO mouse fibroblast survival, CellTiter-Glo 72 h
[18] = at 0.000305 µM, OCI-C5x cells, with rucaparib 10 µM, 100% = cells with rucaparib alone
[19] = at 0.000305 µM, OCI-C5x cells, without rucaparib
[20] = at 0.000305 µM, OCI-P5x cells, with rucaparib 20 µM, 100% = cells with rucaparib alone
[21] = at 0.000305 µM, OCI-P5x cells, without rucaparib
[22] = at 0.00122 µM, OCI-C5x cells, with rucaparib 10 µM, 100% = cells with rucaparib alone
[23] = at 0.00122 µM, OCI-C5x cells, without rucaparib
[24] = at 0.00122 µM, OCI-P5x cells, with rucaparib 20 µM, 100% = cells with rucaparib alone
[25] = at 0.00122 µM, OCI-P5x cells, without rucaparib
[26] = at 0.00488 µM, OCI-C5x cells, with rucaparib 10 µM, 100% = cells with rucaparib alone
[27] = at 0.00488 µM, OCI-C5x cells, without rucaparib
[28] = at 0.00488 µM, OCI-P5x cells, with rucaparib 20 µM, 100% = cells with rucaparib alone
[29] = at 0.00488 µM, OCI-P5x cells, without rucaparib
[30] = at 0.0195 µM, OCI-C5x cells, with rucaparib 10 µM, 100% = cells with rucaparib alone
[31] = at 0.0195 µM, OCI-C5x cells, without rucaparib
[32] = at 0.0195 µM, OCI-P5x cells, with rucaparib 20 µM, 100% = cells with rucaparib alone
[33] = at 0.0195 µM, OCI-P5x cells, without rucaparib
[34] = at 0.0781 µM, OCI-C5x cells, with rucaparib 10 µM, 100% = cells with rucaparib alone
[35] = at 0.0781 µM, OCI-C5x cells, without rucaparib
[36] = at 0.0781 µM, OCI-P5x cells, with rucaparib 20 µM, 100% = cells with rucaparib alone
[37] = at 0.0781 µM, OCI-P5x cells, without rucaparib
[38] = at 0.313 µM, OCI-C5x cells, with rucaparib 10 µM, 100% = cells with rucaparib alone
[39] = at 0.313 µM, OCI-C5x cells, without rucaparib
[40] = at 0.313 µM, OCI-P5x cells, with rucaparib 20 µM, 100% = cells with rucaparib alone
[41] = at 0.313 µM, OCI-P5x cells, without rucaparib
[42] = at 1.25 µM, OCI-C5x cells, with rucaparib 10 µM, 100% = cells with rucaparib alone
[43] = at 1.25 µM, OCI-C5x cells, without rucaparib
[44] = at 1.25 µM, OCI-P5x cells, with rucaparib 20 µM, 100% = cells with rucaparib alone
[45] = at 1.25 µM, OCI-P5x cells, without rucaparib
[46] = at 5 µM, OCI-C5x cells, with rucaparib 10 µM, 100% = cells with rucaparib alone
[47] = at 5 µM, OCI-C5x cells, without rucaparib
[48] = at 5 µM, OCI-P5x cells, with rucaparib 20 µM, 100% = cells with rucaparib alone
[49] = at 5 µM, OCI-P5x cells, without rucaparib

O=C(NCc1ccccc1)[C@H](Cc1ccccc1)NC(=O)[C@H]1O[C@@H]1C(=O)NCCc1ccc(O)cc1
outcome [1]: inactive
outcome [2]: inactive
outcome [3]: inactive
outcome [4]: inactive
IC50 [5]: 18.6 µM (active)

Cc1csc(-c2nnc(Nc3ccc(Oc4ncccc4-c4ccnc(N)n4)cc3)c3ccccc23)c1
outcome [1]: inactive
outcome [2]: inactive
AC50 [3]: 0.00417 µM (active)
outcome [4]: inactive
outcome [6]: inactive
fold change [7, 12]: 1.11 (inactive)
fold change [7, 13]: 0.556
cell count [7, 14]: 3250
cell count [7, 15]: 2920
SSMD [8]: 8.74
cell count [8]: 7110
plate-normalised HSF1 focus index [8]: 1.31 (inactive)
z-score [9, 16]: -0.373 (inactive)
z-score [9, 17]: 1.23
viability [10, 18]: 113% (inactive)
viability [10, 19]: 116% (inactive)
viability [10, 20]: 111% (inactive)
viability [10, 21]: 94.9% (active)
viability [10, 22]: 109% (inactive)
viability [10, 23]: 107% (inactive)
viability [10, 24]: 108% (inactive)
viability [10, 25]: 98.2% (active)
viability [10, 26]: 103% (inactive)
viability [10, 27]: 92.7% (active)
viability [10, 28]: 113% (inactive)
viability [10, 29]: 93.3% (active)
viability [10, 30]: 78.2% (active)
viability [10, 31]: 88.5% (active)
viability [10, 32]: 93% (active)
viability [10, 33]: 70.3% (active)
viability [10, 34]: 82.2% (active)
viability [10, 35]: 99.2% (active)
viability [10, 36]: 92.9% (active)
viability [10, 37]: 66.6% (active)
viability [10, 38]: 79.9% (active)
viability [10, 39]: 105% (inactive)
viability [10, 40]: 94.9% (active)
viability [10, 41]: 67.8% (active)
viability [10, 42]: 102% (inactive)
viability [10, 43]: 95.4% (active)
viability [10, 44]: 91% (active)
viability [10, 45]: 64.7% (active)
viability [10, 46]: 119% (inactive)
viability [10, 47]: 133% (inactive)
viability [10, 48]: 58.5% (active)
viability [10, 49]: 54.4% (active)

c1ccc2c(Oc3nc(Nc4ccc(N5CCOCC5)cc4)c4ncn(C5CCCCC5)c4n3)cccc2c1
outcome [1]: inactive
outcome [2]: inactive
outcome [4]: inactive
AC50 [6]: 13.2 µM (active)
outcome [5]: inactive
fold change [7, 12]: 0.897 (inactive) and 0.992 (inactive)
fold change [7, 13]: 0.721 and 0.438
cell count [7, 14]: 5540 and 6870
cell count [7, 15]: 6180 and 6930
z-score [9, 16]: -0.486 (inactive)
z-score [9, 17]: 0.0671

OCc1ccc(-c2nn(Cc3ccccc3)c3ccccc23)o1
outcome [1]: inactive
outcome [2]: inactive
outcome [4]: inactive
AC50 [6]: 23.5 µM (active)
outcome [5]: inactive
fold change [7, 12]: 0.905 (inactive) and 0.927 (inactive) and 0.926 (inactive)
fold change [7, 13]: 1.2 and 0.954 and 0.941
cell count [7, 14]: 5070 and 1870 and 4400
cell count [7, 15]: 5600 and 2020 and 4750

CN(C)/[N+]([O-])=N/Oc1cc(ON[N+](=O)N2CCN(C(=O)c3cc(Cc4n[nH]c(=O)c5ccccc45)ccc3F)CC2)c([N+](=O)[O-])cc1[N+](=O)[O-]
AC50 [1]: 20.9 µM (active)
AC50 [2]: 13.2 µM (active)
outcome [4]: inactive

CCOC(=O)c1c(CSc2ccccc2)n(C)c2cc(Br)c(O)c(CN(C)C)c12
outcome [1]: inactive
AC50 [3]: 20.9 µM (active)
outcome [4]: inactive
outcome [5]: inactive
fold change [7, 12]: 0.89 (inactive)
fold change [7, 13]: 0.958
cell count [7, 14]: 6100
cell count [7, 15]: 6850
z-score [9, 16]: -0.35 (inactive)
z-score [9, 17]: -0.358

CN1CCN(c2cc(C(=O)Nc3ccc4c(c3)-c3c(c(C(N)=O)nn3-c3ccc(F)cc3)CC4)c(Cl)cn2)CC1
AC50 [1]: 9.35 µM (active)
AC50 [11]: 18.7 µM (active)
AC50 [3]: 10.5 µM (active)
AC50 [4]: 23.5 µM (active)
AC50 [6]: 13.2 µM (active)

CCC(=O)OCC(=O)[C@@]1(OC(=O)CC)[C@@H](C)C[C@H]2[C@@H]3CCC4=CC(=O)C=C[C@]4(C)[C@@]3(F)[C@@H](O)C[C@@]21C
AC50 [1]: 0.00935 µM (active)
AC50 [11]: 2.35 µM (active)

CN(C)N=Nc1nc[nH]c1C(N)=O
outcome [1]: inactive
outcome [11]: inactive
outcome [6]: inactive
fold change [7, 12]: 0.887 (inactive) and 0.898 (inactive)
fold change [7, 13]: 1.47 and 1.18
cell count [7, 14]: 9080 and 7660
cell count [7, 15]: 10200 and 8520
z-score [9, 16]: -0.353 (inactive) and -0.0151 (inactive)
z-score [9, 17]: 0.329 and 0.212
viability [10, 18]: 107% (inactive)
viability [10, 19]: 101% (inactive)
viability [10, 20]: 107% (inactive)
viability [10, 21]: 108% (inactive)
viability [10, 22]: 106% (inactive)
viability [10, 23]: 108% (inactive)
viability [10, 24]: 109% (inactive)
viability [10, 25]: 108% (inactive)
viability [10, 26]: 111% (inactive)
viability [10, 27]: 107% (inactive)
viability [10, 28]: 106% (inactive)
viability [10, 29]: 104% (inactive)
viability [10, 30]: 105% (inactive)
viability [10, 31]: 105% (inactive)
viability [10, 32]: 103% (inactive)
viability [10, 33]: 112% (inactive)
viability [10, 34]: 111% (inactive)
viability [10, 35]: 109% (inactive)
viability [10, 36]: 105% (inactive)
viability [10, 37]: 110% (inactive)
viability [10, 38]: 112% (inactive)
viability [10, 39]: 109% (inactive)
viability [10, 40]: 105% (inactive)
viability [10, 41]: 110% (inactive)
viability [10, 42]: 116% (inactive)
viability [10, 43]: 120% (inactive)
viability [10, 44]: 104% (inactive)
viability [10, 45]: 111% (inactive)
viability [10, 46]: 201% (inactive)
viability [10, 47]: 164% (inactive)
viability [10, 48]: 99.7% (active)
viability [10, 49]: 113% (inactive)

COc1cccc2c1CCCC2CCCN1CCN(C2CCCCC2)CC1 (configuration not stated)
outcome [1]: inactive
AC50 [11]: 18.7 µM (active)
SSMD [8]: -2.1
cell count [8]: 5730
plate-normalised HSF1 focus index [8]: 0.878 (inactive)
